This passage reports growth results from PubChem BioAssay (NCI).

About 83,000 compounds went through this panel and 20% of them were active in at least one assay; those are over-represented in the sample as a whole.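 Values shown are percent growth following 48 h exposure of cells in 96-well plates to a single concentration of compound; below 10 was considered active.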 Values without a mark were called inactive. Calls of active or inactive are those of the source.

Common to all, as to experiment: NCI-60 one-dose screen, 48 h (100 = growth as untreated, 0 = no growth, -100 = all killed)
Experiment [1] deals with HCT-15 colon. Particulars: 10 µM unless noted.
The subject of experiment [2] is HT29 colon. To be noted: 10 µM unless noted.
The test system of experiment [3] is SNB-75 CNS. To be noted: 10 µM.
The test system of experiment [4] is SNB-19 CNS. To be noted: 10 µM unless noted.
In experiment [5] the test system is U251 CNS. To be noted: 10 µM unless noted.
In experiment [6] the test system is PC-3 prostate. To be noted: 10 µM unless noted.
Experiment [7] concerns SK-MEL-5 melanoma. Particulars: 10 µM unless noted.
Experiment [8] deals with UACC-62 melanoma. To be noted: 10 µM unless noted.
Experiment [9] relates to LOX IMVI melanoma. Particulars: 10 µM unless noted.
The subject of experiment [10] is SK-MEL-28 melanoma. To be noted: 10 µM unless noted.
For experiment [11], the system named is SK-MEL-2 melanoma. Particulars: 10 µM unless noted.
Experiment [12] deals with EKVX NSCLC. To be noted: 10 µM unless noted.
The test system of experiment [13] is SN12C renal. To be noted: 10 µM unless noted.
The subject of experiment [14] is UO-31 renal. Particulars: 10 µM unless noted.
The subject of experiment [15] is TK-10 renal. Particulars: 10 µM unless noted.
Experiment [16] has as its system ACHN renal. Particulars: 10 µM unless noted.
In experiment [17] the test system is CAKI-1 renal. To be noted: 10 µM unless noted.
Experiment [18] relates to A498 renal. Particulars: 10 µM unless noted.
Experiment [19] relates to CCRF-CEM leukemia. Particulars: 10 µM unless noted.
Experiment [20] has as its system MOLT-4 leukemia. To be noted: 10 µM unless noted.

For the molecule `CCCN=C1NC(=O)/C(=C/c2nc(-c3ccc(OC)cc3)n3ccccc23)S1`, the growth was 84.8% in experiment [1]; 99.3% in [2]; 96.5% in [3]; 80.8% in experiment [4]; 52.9% in experiment [5]; 85.9% in [6]. Moreover, the growth is 64.9% in [7]; 93.1% in [8]; 52.7% in experiment [9]; 111% in experiment [10]; 95.2% in experiment [11]; 115% in experiment [12]. Moreover, the growth is 83.8% in [13]; 91.8% in experiment [14]; 91.1% in [15]; 62.7% in experiment [16]; 123% in experiment [17]; 103% in experiment [18]. In addition, the growth in experiment [19] was 84.9%; in [20], 76.5%.
With `Cc1c(C(N)=O)sc2c1c(=O)n(Cc1ccccc1)c1nnc(Nc3ccccc3)n21`, the growth in experiment [1] is 96.1%; in [2], 94.3%; in experiment [4], 101%; in experiment [5] it was 97.2%; in experiment [6] it was 96.9%; in experiment [7] it was 105%. For the same molecule, the growth in experiment [8] was 92.5%; in [9], 93.5%; in experiment [10], 109%; in experiment [11], 103%; in [12] it was 94.1%; in [13] it was 99.2%. Moreover, the growth in experiment [14] was 67.9%; in experiment [15] it was 113%; in experiment [16], 96.4%; in experiment [17] it was 82%; in experiment [18], 110%.
On to `CCOC(=O)c1c(/N=C2\SC(=O)/C(=C\C(=O)OC)N2NC)sc2c1CCN(C(=O)OCC)C2`, for which the growth in [1] is 95.9%; in experiment [2], 99%; in [4], 99.2%; in experiment [5] it was 101%; in experiment [6], 94.8%; in [7] it was 99.5%. Moreover, the growth in [8] is 97.7%; in experiment [9], 94.2%; in [10], 101%; in [11], 92.5%; in experiment [12], 89.1%; in experiment [13] it was 98.9%. Also, the growth in experiment [14] is 87%; in [15], 121%; in [16] it was 102%; in [17] it was 103%; in experiment [18], 110%; in experiment [19], 101%.
As for `NC1=C(/C(N)=N/O)C(c2ccccc2)c2ccc3ccccc3c2O1` (configuration not stated), the growth is 5.04% (active) in experiment [1]; 6.2% (active) in experiment [2]; 24.8% in experiment [4]; 19.6% in experiment [5]; 20.4% in [6]; -44.5% (active) in experiment [7]. In addition, the growth in experiment [8] is 19.8%; in [9], 22.7%; in [10], 49.8%; in experiment [11] it was 44.7%; in [12], 29.1%; in experiment [13], 24.2%. The growth is 38.6% in experiment [14]; 74.4% in [15]; 28.2% in experiment [16]; 26% in experiment [17]; -8.95% (active) in experiment [18]; 14.4% in experiment [19]. In addition, the growth in [20] was 27.2%.
As for `COC1=C(OC)C(=O)C(CCCCCCCCCC[P+](c2ccccc2)(c2ccccc2)c2ccccc2)=C(C)C1=O`, the growth in experiment [1] was -3.39% (active); in experiment [2], -10.6% (active); in experiment [3], -44.5% (active); in [4], -53.1% (active); in [5] it was -27.2% (active); in [6], -12.7% (active). The growth in experiment [7] is -100% (active); in experiment [8], -93% (active); in experiment [9] it was -89.6% (active); in [10] it was -86.1% (active); in experiment [11], -42.7% (active); in [12], -6.16% (active). In addition, the growth was -74.8% (active) in [13]; -18.2% (active) in [14]; -56.7% (active) in [15]; -25.9% (active) in experiment [16]; -40.6% (active) in experiment [17]; -44.1% (active) in experiment [18]. Further, the growth in experiment [19] was -6.4% (active).
Regarding `Cc1ccc2ccccc2c1C[n+]1ccccc1`, the growth in [1] is 107%; in [2], 92%; in [4], 101%; in experiment [5] it was 83.6%; in experiment [6] it was 83.4%; in [7] it was 110%. The growth in [8] was 99.8%; in [9] it was 94.5%; in experiment [10], 110%; in experiment [11] it was 111%; in experiment [12] it was 58.2%; in [13], 98.4%. For the same molecule, the growth is 84% in experiment [14]; 88.4% in experiment [15]; 106% in experiment [16]; 92.8% in [17]; 79.3% in experiment [18].
Consider `O=c1[nH]c(NCc2ccccc2)nc2nc(Nc3ccc(NC(=S)Nc4ccccc4)cc3)nc(-c3ccc(O)cc3O)c12`, for which the growth in experiment [1] was 105%; in experiment [2], 125%; in experiment [3] it was 91.7%; in [5], 87.8%; in experiment [6] it was 109%; in experiment [7], 113%. The growth in experiment [8] was 83%; in experiment [9] it was 101%; in experiment [10], 91.5%; in experiment [11] it was 97.5%; in experiment [12], 63.2%; in experiment [13], 97.4%. For the same molecule, the growth was 78.5% in experiment [14]; 134% in experiment [15]; 103% in experiment [16]; 77.3% in experiment [17]; 101% in [18]; 86.4% in experiment [19]. In experiment [20], the growth is 77.4%.
In the case of `O=c1[nH]c(Nc2ccc(S(=O)(=O)O)cc2)nc2nc(Nc3ccc(NC(=S)Nc4ccccc4)cc3)nc(-c3ccc(O)cc3O)c12`, the growth is 105% in experiment [1]; 125% in experiment [2]; 96.3% in experiment [3]; 101% in experiment [5]; 108% in experiment [6]; 114% in experiment [7]. Also, the growth was 91.5% in experiment [8]; 96.2% in [9]; 112% in [10]; 101% in experiment [11]; 110% in experiment [12]; 98.5% in experiment [13]. The growth in experiment [14] is 73.9%; in experiment [15], 156%; in [16], 100%; in experiment [17], 134%; in experiment [18], 111%; in experiment [20], 91.4%.
